The source of these data is PubChem BioAssay AID489012 (National Center for Advancing Translational Sciences (NCATS), 2010).

Inconclusive results are not listed. Calls of active or inactive are those of the source. Calls follow the shape of the dose curve; as a rule, active = well fitted activation curve with a large enough effect; inconclusive = small, poorly fitted or top-dose-only effect; inactive = no such curve, though single readings can be large or run the other way.
Potency is read from the fitted curve at half-maximal effect.

Chain of Relaxin receptor 1 (Homo sapiens) (Q9HBX9 whole entry, looked up): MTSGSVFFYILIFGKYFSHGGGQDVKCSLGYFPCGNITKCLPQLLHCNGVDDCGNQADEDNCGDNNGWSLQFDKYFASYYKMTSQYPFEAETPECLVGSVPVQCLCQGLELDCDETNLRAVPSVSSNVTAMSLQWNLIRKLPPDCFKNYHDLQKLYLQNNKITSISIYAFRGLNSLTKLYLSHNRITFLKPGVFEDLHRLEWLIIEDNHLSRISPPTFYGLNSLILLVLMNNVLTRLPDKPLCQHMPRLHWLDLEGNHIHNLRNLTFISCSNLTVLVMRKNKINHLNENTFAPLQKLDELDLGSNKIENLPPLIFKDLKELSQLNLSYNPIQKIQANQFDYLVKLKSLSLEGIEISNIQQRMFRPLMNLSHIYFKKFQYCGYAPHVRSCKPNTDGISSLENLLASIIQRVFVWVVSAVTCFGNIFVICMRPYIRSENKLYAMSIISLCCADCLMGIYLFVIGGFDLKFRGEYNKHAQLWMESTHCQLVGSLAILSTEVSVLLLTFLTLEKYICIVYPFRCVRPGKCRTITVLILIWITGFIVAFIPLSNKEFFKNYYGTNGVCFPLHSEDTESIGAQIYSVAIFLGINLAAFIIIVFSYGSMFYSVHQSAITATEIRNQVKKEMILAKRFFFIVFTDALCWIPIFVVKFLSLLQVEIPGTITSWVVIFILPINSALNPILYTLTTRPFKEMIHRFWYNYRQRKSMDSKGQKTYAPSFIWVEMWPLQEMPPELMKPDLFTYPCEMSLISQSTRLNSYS

The target of the test is Relaxin receptor 1 (Homo sapiens) (UniProt Q9HBX9). The test can be described thus: qHTS Assay for Agonists of the Relaxin Receptor RXFP1: RXFP1 Hit Validation. Also: nearly all actives have a fitted effect of over 65% in size.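 As to activation: cAMP rise lowers the TR-FRET signal in lysed cells with PDE4 inhibitor present; 0% = buffer-only basal and 100% = 29 nM porcine relaxin.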 The following applies: HEK293T-RXFP1 cAMP TR-FRET, 30 min; series mostly up to 45 µM; activation: at the top concentration. The text has this:
NIH Chemical Genomics Center [NCGC] NIH Molecular Libraries Probe Production Centers Network [MLPCN] MLPCN Grant: R03 MH085705-01A1 Assay Submitter (PI): Alexander Agoulnik NCGC Assay Overview: The relaxin hormone is involved in the variety of biological functions in normal tissues and diseases. The role of relaxin is well-established in female reproduction and parturition, mammary gland and endometrial development, maintenance of myometrial quiescence during pregnancy. Relaxin signaling through its G protein-coupled receptor (GPCR) RXFP1 results in ECM remodeling through regulation of collagen deposition, cell invasiveness, proliferation and overall tissue homeostasis. […] Recombinant human relaxin (rhRlx) is currently being tested in clinical trials as a protective agent in congestive heart failure, in treating severe preeclampsia, and as an anti-fibrotic agent in systemic sclerosis. Upon relaxin binding RXFP1 activation leads to the activation of adenylate cyclase (AC) via Gs. cAMP will activate PKA, which phosphorylates many signaling proteins. Thus, detection of cAMP increase is an easy and reliable indication of relaxin receptor activation. To screen for agonists of the relaxin receptor, a HEK293T cell line stably transfected with RXFP1 was used. RXFP1 activation was assayed by changes in cAMP levels as detected with a time-resolved fluorescence energy transfer (TR-FRET) cAMP detection kit.
NCGC Assay Protocol Summary: This is a cell-based assay for cAMP second messenger response to screen for agonists of the RXFP1 receptor. The assay was conducted in the presence of a PDE4 inhibitor (Ro 20174). The cells were lysed and the cAMP levels were measured with a TR-FRET cAMP kit. Presence of cAMP in the cell lysate disrupts binding between the cryptate-labeled anti-cAMP and d2-labeled cAMP pair, leading to a decrease in the TR-FRET signal. Data were normalized to the controls for basal activity (buffer only) and 100% activity (29 nM porcine relaxin). The EC50 values were determined from concentration-response data modeled with the standard Hill equation 1536-well assay protocol for the HEK293 RXFP1 cAMP assay: (1) Add 3 ul HEK293 RXFP1 cell culture. 2000 cells/well in DMEM/F12, 10% FBS, 1x Pen/Strep (dispensed offline with MultiDrop Combi). (2) Incubate 16-24 hr at 37C, 5% CO2. (3) Add 1 ul 400uM Ro20174 in DPBS, 0.05% BSA, 0.005% Tween 20. (3) Add 23 nl compounds in DMSO solution. Final concentration was 0.5 - 58 uM. (4) Incubate 30 min at 37C, 5% CO2. (5) Add 1 ul cAMP-d2 in lysis buffer (HTRF cAMP HiRange kit, CisBio). (6) Add 1 ul anti-cAMP antibody-cryptate in lysis buffer (HTRF cAMP HiRange kit, CisBio). (7) Incubate 30 min at room temperature. […]
(In qHTS, concentration-response curves come from the screen itself.)
`CCC(Oc1cc(Cl)ccc1Cl)C(=O)N1CCC2(CC1)OCCO2` (centres undefined): the “activation” value was 3.75% [at 115 µM] (inactive). Consider `CCNC(=O)[C@H]1O[C@@H](n2cnc3c(N)ncnc32)[C@H](O)[C@@H]1O`, for which the Potency was 0.308 µM (active). Still for that read-out and setting: as for `Nc1ncc2[nH]cnc2n1`, the figure is 13.8 µM (active).

As for `O=C(O)c1sc2cc(Cl)ccc2c1Cl`, the “activation” value is 26.2% (inactive).
